DUX4 inh: DUX4-mediated transcription inhibition. 293T-iDUX4 ZSCAN4-Gaussia luciferase reporter, 24 h; hits give low values. activity change, negative = inhibition, % (test concentration not listed). 37,000 compounds, 0.8% hits;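 active = mean inhibition of at least 10% in the main channel, exceeding the control channel by a set limit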;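 also: 0% = median of neutral control wells and -100% = median of positive control wells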
An asterisk follows results filed as active; ! = not active in a repeat. This is one part of a sample in which hits are shown more often than they occur.

SMILES | DUX4 inh
O=S(=O)(c1ccccc1)N1[C@@H]2CNC[C@H]1C2c1ccc(-c2cccnc2)cc1 (stereo partly drawn) | -11*!
CC=Cc1ccc2n(c1=O)C[C@H]1[C@H](CO)[C@@H](C(=O)NCC)[C@@H]2N1C(=O)c1ccccc1 (mixture of isomers) | 3
COc1ccccc1CN(C)C[C@H]1OCc2ccccc2-c2c(n(C)c3ccccc23)C(=O)N([C@H](C)CO)C[C@H]1C | -3
COc1ccc(S(=O)(=O)N2[C@@H]3CNC[C@H]2C3c2ccc(-c3ccncc3)cc2)cc1 (stereo partly drawn) | 13
COc1ccccc1CN(C)C[C@H]1OCc2ccccc2-c2c(n(C)c3ccccc23)C(=O)N([C@@H](C)CO)C[C@H]1C | 1
Cc1cccc(-c2ccc([C@H]3[C@@H](CO)N4CCCCN(Cc5ccncc5)C[C@H]34)cc2)c1 | -7
CN(C)C(=O)C[C@H]1CC[C@@H]2[C@@H](COc3ccc(NC(=O)Nc4cccc(Cl)c4)cc3C(=O)N2C)O1 | -1
C[C@@H]1CN([C@H](C)CO)C(=O)c2c(c3ccccc3n2C)-c2ccccc2CO[C@H]1CN(C)S(C)(=O)=O | 8
C/C=C/c1ccc([C@H]2[C@@H](C#N)N(c3ncc(CC)s3)[C@@H]2CO)cc1 | -2
COc1ccccc1CNC(=O)C[C@H]1C[C@H]2c3cc(NC(=O)Nc4ccc(C(F)(F)F)cc4)ccc3O[C@H]2[C@@H](CO)O1 | 2
CS(=O)(=O)N1CCCCN2[C@H](CO)[C@H](c3ccc(-c4cccc(C#N)c4)cc3)[C@@H]2C1 | 14
C[C@@H]1CN([C@@H](C)CO)C(=O)c2cc(-c3cccc(C(=O)N(C)C)c3)cnc2O[C@H]1CN(C)S(=O)(=O)c1cccc(F)c1 | -4
CN(C)C(=O)[C@H]1[C@H](CO)[C@H]2Cn3c(ccc(C4=CCCCC4)c3=O)[C@H]2N1Cc1ccc2c(c1)OCO2 | 6
C[C@H](CO)N1C[C@H](C)[C@@H](CN(C)C(=O)c2cc(Cl)cc(Cl)c2)OCc2ccccc2-c2c(n(C)c3ccccc23)C1=O | 13
Cc1cccc(-c2ccc([C@@H]3[C@@H](CO)N4CCCCN(CCC(F)(F)F)C[C@H]34)cc2)c1 | 14
Cc1ccccc1S(=O)(=O)N1CC[C@H]2[C@@H](CO)N(C)c3ccc(Br)cc3[C@H]21 | -3
O=C(Nc1cccc(F)c1)N1C[C@@H]2N[C@H](C1)C2c1ccc(-c2ccc(F)cc2)cc1 (stereo partly drawn) | 9
COc1ccccc1-c1ccc2n(c1=O)C[C@@H]1[C@@H](CO)[C@H](C(=O)N(C)C)N(C(=O)c3cccnc3)[C@H]21 | -3
C[C@H](CO)N1C[C@H](C)[C@@H](CN(C)Cc2cccc(C(F)(F)F)c2)OCc2cn(nn2)CCCC1=O | -1
C/C=C/c1ccc([C@H]2[C@@H](CO)N(CC3CCOCC3)C23CN(S(=O)(=O)CC)C3)cc1 | -5
CC(=O)N1[C@H](CO)[C@@H](c2ccccc2)C12CN(Cc1cc(F)ccc1F)C2 | -8
CCCC#Cc1ccc([C@H]2[C@@H](CO)N3CCCCN(Cc4ccncc4)C[C@@H]23)cc1 | 6
C(=C\c1ccc(C2[C@@H]3CN(Cc4ccc5c(c4)OCO5)C[C@H]2N3)cc1)/c1ccccc1 (stereo partly drawn) | -41*!
O=C(C[C@H]1C=C[C@H](NC(=O)C2CCC2)[C@@H](CO)O1)NCc1ccccc1Cl | 5
COC(=O)[C@@H]1[C@@H](CO)[C@@H]2Cn3c(ccc(-c4ccccc4F)c3=O)[C@@H]2N1C(=O)c1cnccn1 | 11
SMILES | DUX4 inh
CCC(=O)N1CCC2(CC1)CN(Cc1ccc3c(c1)OCO3)[C@H](CO)c1c2c2ccc(OC)cc2n1C | 7
CO[C@@H]1CN(C)C(=O)c2ccc(NS(C)(=O)=O)cc2OC[C@@H](C)N(Cc2ccccc2)C[C@H]1C | 5
COc1ccc(C#Cc2ccc3c(c2)[C@H]2[C@H](CCN2C(=O)c2cccc(F)c2)[C@@H](CO)N3)cc1 | 11
CCNC(=O)[C@H]1[C@H](CO)[C@H]2Cn3c(ccc(C4=CCCCC4)c3=O)[C@H]2N1Cc1ccc2c(c1)OCO2 | -3
COc1ccc(C#Cc2ccc([C@@H]3[C@@H](CO)N4CCCCN(S(=O)(=O)c5ccccc5)C[C@H]34)cc2)cc1 | -5
OC[C@@H]1[C@H](c2ccc(-c3cccc(F)c3)cc2)[C@@H]2CN(Cc3cncnc3)CCCCN12 | 4
N#Cc1ccc(-c2ccc(C3[C@@H]4CN(Cc5ccccc5F)C[C@H]3N4)cc2)cc1 (stereo partly drawn) | -44*!
O=C(Cc1ccccc1)N1CC[C@@H]2[C@H]1c1cc(Br)ccc1N[C@@H]2CO | 1
OC[C@@H]1[C@@H](c2ccc(C#CC3(O)CCCC3)cc2)[C@H]2CN(Cc3ccncc3)CCCCN12 | 13
CCCNC(=O)N1C[C@@H]2N[C@H](C1)C2c1ccc(-c2cccc(F)c2)cc1 (stereo partly drawn) | -43*!
Cc1ccccc1S(=O)(=O)N(C)C[C@H]1OCc2ccccc2-c2c(n(C)c3ccccc23)C(=O)N([C@H](C)CO)C[C@@H]1C | -35*
COc1ccc(C#Cc2ccc([C@@H]3[C@@H](CO)N4CCCCN(Cc5ccncc5)C[C@H]34)cc2)cc1 | -26*
O=C(NCc1ccncc1)[C@@H]1[C@@H](CO)[C@@H]2Cn3c(ccc(-c4cccnc4)c3=O)[C@@H]2N1C(=O)C1CC1 | 4
CCNC(=O)[C@H]1[C@H](CO)[C@H]2Cn3c(cccc3=O)[C@@H]1N2C(=O)c1ccc(F)cc1 | -1
OC[C@@H]1[C@@H](c2ccc(C#Cc3cccnc3)cc2)[C@H]2CN(Cc3ccccc3F)CCCCN12 | -45*
O=C(Nc1ccccc1F)N1CCCCN2[C@H](CO)[C@@H](c3ccc(C#Cc4cccnc4)cc3)[C@H]2C1 | -3
CNC(=O)C[C@@H]1CC[C@@H]2[C@H](COc3ccc(NC(=O)Nc4cccc(C)c4)cc3C(=O)N2C)O1 | -2
OC[C@H]1[C@@H](c2ccc(C#Cc3cccnc3)cc2)[C@H]2CN(Cc3ccccc3F)CCCCN21 | -43*
C[C@@H]1CN([C@H](C)CO)C(=O)c2c(c3ccccc3n2C)-c2ccccc2CO[C@@H]1CN(C)C(=O)c1ccc(F)cc1 | -6
COCC(=O)N1CC[C@H]2[C@H](CO)Nc3ccc(C#Cc4ccccc4)cc3[C@H]21 | 11
Cc1ccc(S(=O)(=O)N2C[C@@H]3N[C@H](C2)C3c2ccc(-c3cccc(C#N)c3)cc2)cc1 (stereo partly drawn) | -43*!
CN1C(=O)c2cc(NC(=O)c3ccc(Cl)cc3)ccc2OC[C@H]2O[C@@H](CC(=O)O)CC[C@@H]21 | 2
O=C(C1CC1)N1CC2(C1)[C@@H](c1ccccc1)[C@@H](CO)N2Cc1ccccc1F | -2
C[C@H](CO)N1C[C@H](C)[C@@H](CN(C)Cc2ccccc2C(F)(F)F)OCc2ccccc2-c2c(n(C)c3ccccc23)C1=O | -46*
COc1ccc(NC(=O)N(C)C[C@H]2Oc3ncc(C#C[C@@H](C)O)cc3C(=O)N([C@@H](C)CO)C[C@@H]2C)cc1 | -2
c1ccc(-c2ccc(C3[C@H]4CNC[C@@H]3N4Cc3nccs3)cc2)cc1 (stereo partly drawn) | 9
CCCNC(=O)C[C@H]1CC[C@@H]2[C@H](COC[C@@H](O)CN2C(=O)c2cc(Cl)cc(Cl)c2)O1 | 14
COc1ccccc1CN1[C@H](CO)[C@H](c2ccccc2)C12CN(C(C)=O)C2 | 3
COCC#Cc1ccc([C@@H]2[C@H]3CN(Cc4ccccc4F)CCCCN3[C@H]2CO)cc1 | 1
COc1ccc(C(=O)N2C[C@H]3[C@@H](c4ccccc42)[C@H](CO)N3Cc2ccc3c(c2)OCO3)cc1 | 2
